Reference: PubChem BioAssay (NCI)
Compounds without any hit were thinned out: in the full panel of roughly 83,000, 20% have a hit.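 Method: cells in 96-well plates; compound added at one concentration; 48 h incubation; percent growth measured; values under 10 scored active.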 Active and inactive are the calls of the source.

These compounds were tested on CCRF-CEM leukemia (assay: NCI-60 one-dose screen, 48 h (100 = growth as untreated, 0 = no growth, -100 = all killed)). Conditions: 10 µM.

Row | Structure (SMILES) | growth
1 | CCCC#CCN(CC)CC | 95% (inactive)
2 | Cc1ccc(S(=O)(=O)OCCN(CCOS(=O)(=O)c2ccc(C)cc2)c2c[nH]c(=O)[nH]c2=O)cc1 | 101% (inactive)
3 | CCOC(=O)C(NC(=O)C(Cl)Cl)C(O)c1ccccc1 (configuration not stated) | 150% (inactive)

These compounds were tested on MOLT-4 leukemia in the same assay as above. Conditions: 10 µM.

Row | Structure (SMILES) | growth
4 | CCCCCCCNc1nc(C=O)ncc1-c1ccc(C(F)(F)F)cc1 | 86.5% (inactive)
5 | CCCCCCN1CCN(Cc2ccc(N(CC)CC)cc2)C(=O)C1=O | 19.1% (inactive)
6 | O=C(Nc1cccc(-n2cc(-c3ccncc3)c(-c3ccc(O)c(Cl)c3)n2)c1)Nc1ccc(Cl)c(Cl)c1 | -10% (active)
7 | S=C1SCC(c2ccccc2)S1 (configuration not stated) | 107% (inactive)
8 | COc1cccc(C(=O)Nc2ccc(CN3CCc4nc5cc(OC)c(OC)cc5cc43)cc2)c1 | 25.7% (inactive)
9 | COc1ccc(-c2nn(-c3cccc(NC(=O)c4cc(C(F)(F)F)cc(C(F)(F)F)c4)c3)cc2-c2ccncc2)cc1Cl | 69.5% (inactive)
10 | O=C(Nc1ccccc1)Nc1cccc(-n2cc(-c3ccncc3)c(-c3ccc(O)c(Cl)c3)n2)c1 | 38.3% (inactive)
11 | N#CCCN1C/C(=C/c2ccc(Cl)cc2)C(=O)/C(=C/c2ccc(Cl)cc2)C1 | -11.7% (active)
12 | COc1ccc(-c2nn(-c3cccc(NC(=O)c4cccc(C(F)(F)F)c4)c3)cc2-c2ccncc2)cc1Cl | 24% (inactive)
13 | COc1ccc([N+](=O)[O-])c(C(=O)O)c1 | 74.4% (inactive)
14 | CN(C)CCN=c1nc2c(c(N)n1-c1ccccc1)c(=S)n(-c1ccccc1)c(=S)n2-c1ccccc1 | 3.92% (active)
15 | O=C(Nc1cccc(-n2cc(-c3ccncc3)c(-c3ccc(O)c(Cl)c3)n2)c1)c1cccc(C(F)(F)F)c1 | 29.8% (inactive)
16 | COc1cccc(NC(=O)c2sc3nc4c(cc3c2N)C(O)CCC4)c1 (configuration not stated) | 6.41% (active)
17 | O=S(=O)(NCCCNc1nccc(-c2c(-c3ccc(F)cc3)nc3sccn23)n1)c1ccc2ccccc2c1 | 35% (inactive)
18 | COc1ccc(-c2nn(-c3cccc(NC(=O)Nc4cccc(C(F)(F)F)c4)c3)cc2-c2ccncc2)cc1Cl | 2.54% (active)
19 | COc1ccc(-c2nn(-c3cccc(NC(=O)c4ccc(Cl)c(Cl)c4)c3)cc2-c2ccncc2)cc1Cl | 62.7% (inactive)
20 | Cc1c(Cl)cccc1NC(=O)c1sc2nc3c(cc2c1N)C(=O)CCC3 | 6.7% (active)

Row | Structure (SMILES) | growth
21 | COc1cc(/C=C/C(=O)c2ccc(Cl)cc2)ccc1OS(=O)(=O)c1ccc(C)cc1 | -2.36% (active)
22 | O=C(N/N=C/c1cc2ccccc2c2ccccc12)c1cc(O)c(O)c(O)c1 | 35.6% (inactive)
23 | COc1ccc(-c2nn(-c3cccc(NC(=O)c4ccc(N5CCOCC5)c(C(F)(F)F)c4)c3)cc2-c2ccncc2)cc1Cl | 42.1% (inactive)
24 | COc1ccc(-c2cc(/C=C/C(=O)c3cc(OC)c(OC)c(OC)c3)[nH]n2)cc1OC | 3.41% (active)
25 | CC1=C(N2CCOCC2)C(N2CCOCC2)=C(C)C(=O)C1=O | 92.7% (inactive)
26 | Cc1ccc(C)c(C(O)(c2cc(C)ccc2C)C2(O)CCCCC2)c1 | 71.5% (inactive)
27 | COc1ccc(-c2nn(-c3cccc(NC(=O)c4ccc5c(c4)OCCO5)c3)cc2-c2ccncc2)cc1Cl | 11.3% (inactive)
28 | Cc1ncc(-c2ccoc2)c(NC2CCCCCC2)n1 | 84% (inactive)
29 | O=S(=O)(NCCNc1nccc(-c2c(-c3ccc(F)cc3)nc3sccn23)n1)c1ccc2ccccc2c1 | 54% (inactive)
30 | COc1ccc2c(c1)nc(N)c1c3cccnc3cn21 | 30.9% (inactive)
31 | O=C(Nc1cccc(-n2cc(-c3ccncc3)c(-c3ccc(O)c(Cl)c3)n2)c1)c1ccc(Cl)c(Cl)c1 | 45.8% (inactive)
32 | CCN1CCCC1CNC(=O)c1ncc(-c2ccc(C(F)(F)F)cc2)c(NC2CCCCCC2)n1 (configuration not stated) | 66.3% (inactive)
33 | Clc1ccc(-c2cn(-c3ccccc3)c(-c3ccccc3)n2)c(Cl)c1 | 6.15% (active)
34 | CCCCCCCCCCCCCCCC(=O)OC1[C@@H](OC(=O)CCCCCCCCCCCCCCC)[C@@H](C(=O)N[C@@H](CCCCN)C(=O)OC)O[C@H]1n1cnc2c(=O)[nH]c(NC(=O)C(C)C)nc21 (some centres not stated) | 93.4% (inactive)
35 | O=c1oc2cc(OS(=O)(=O)c3ccccc3)ccc2c2c1CCCCC2 | 31.4% (inactive)
36 | O=C1Nc2ccccc2C1=NC1CCCCC1 | 111% (inactive)
37 | O=C(Nc1cccc(-n2cc(-c3ccncc3)c(-c3ccc(O)c(Cl)c3)n2)c1)c1ccc(N2CCOCC2)c(C(F)(F)F)c1 | 40.2% (inactive)
